The structures appear in SMILES notation. Compounds without any hit were thinned out: in the full panel of roughly 83,000, 20% have a hit.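 Percent growth is the endpoint: 0 to 100 indicates growth inhibition (40 means 60% inhibition), 0 means no net growth, and negative values indicate cell death.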 The source made the active and inactive calls. Rule for the calls: active = growth percent below 10; inactive = the rest.

The subject of the experiment is HL-60(TB) leukemia. Kind of experiment: NCI-60 one-dose screen, 48 h (100 = growth as untreated, 0 = no growth, -100 = all killed). The settings on record: 10 µM unless noted.
Regarding `Cc1ncn(-c2ccc(/C=N/Nc3ccnc4cc(Cl)ccc34)cc2)c1C`, the growth is -40.4% (active).
As for `COc1cc(/C=C/C(=O)c2cc(OC)c(OC)c(OC)c2)ccc1Oc1nc(NCCO)nc(N2CCOCC2)n1`, the figure is -5.23% (active); as for `CNC(=O)c1cc(-n2ccc3cc(NC(=O)Nc4ccc(N5CCN(C)CC5)c(C(F)(F)F)c4)ccc32)ccn1`, 65.8% (inactive); as for `NS(=O)(=O)c1ccc(-n2cc(CN3CCCCC3)nn2)cc1`, 101% (inactive).
As for `O=C(CCn1c[n+](CC(=O)c2ccc(F)cc2)c2ccccc21)Nc1cccc2cccnc12`, the figure is 36.7% (inactive); as for `COc1ccc(-c2nnc(/N=C3/C(=O)Nc4ccc(Br)cc43)o2)cc1`, 60.4% (inactive); as for `N#C/C(=C\c1ccc(Cl)cc1Cl)C(N)=O`, 90.9% (inactive).
The same measure for `O=C(COc1ccc(C2SCC(=O)N2c2ccc(F)cc2)cc1)c1ccccc1` (stereo not drawn): 98.6% (inactive); for `Oc1ccccc1-c1nnc(SCc2ccc(O)c3ncccc23)o1`: 26.3% (inactive).
In the case of `CC(=O)N(C)C1CCc2c(sc(NC(=O)c3ccc(C(C)(C)C)cc3)c2C(N)=O)C1` (stereo not drawn), the growth is 40.4% (inactive).
With `CCCc1cc2cc(-n3nc(CC)c4c3CC(C)(C)CC4=O)cc(NC3CCC(O)CC3)c2c(=O)[nH]1` (stereo not drawn), the growth was -2.33% (active).
In the case of `O=c1[nH]c2cc(Cl)ccc2n1C1CCN(c2ccc3nnc(Cl)n3n2)CC1`, the growth is 93.1% (inactive).
As to `CCc1nn2c(C)cc(C)nc2c1Cc1ccc(/C=C/CN2CCN(CCOCCOCCN3CCN(C/C=C/c4ccc(Cc5c(CC)nn6c(C)cc(C)nc56)cc4)CC3)CC2)cc1`, the growth was -51.4% (active).

These data come from PubChem BioAssay (NCI).
